Laboratory results published in PubChem BioAssay (NCATS).
“And” between values parts separate entries of the source, which are not always exact repeats. Identical values can stand only once. Records with an inconclusive call do not appear. The source made the active and inactive calls. Calls follow the shape of the dose curve; as a rule, active = well fitted inhibition curve with a large enough effect; inconclusive = small, poorly fitted or top-dose-only effect; inactive = no such curve, though single readings can be large or run the other way.

Test: qHTS for Inhibitors of the Aldehyde Dehydrogenase Family (ALDH1A2, ALDH1A3, ALDH2, ALDH3A1) (AID 2061307); also: nearly all actives have a fitted effect of over 50% in size; as to Potency: test system not described further here
Conditions: ALDH inhibition qHTS; series mostly up to 50.3 µM
Potency is read from the fitted curve at half-maximal effect.

Potency, inactive:
COc1ccc(C(=O)OCC(=O)Nc2cccc(C(F)(F)F)c2)cc1OC
CCOc1ccc(CNC(=O)c2cnc3c(C)cccn3c2=O)cc1
COc1ccc(OC)c(NC(=O)c2cc3cccc(OC)c3oc2=O)c1
CC(NC(=O)c1ccco1)c1nc(-c2ccccc2)no1 (centres undefined)
Cc1sc(-n2nc(-c3ccccc3)c(Cc3ccc(S(N)(=O)=O)cc3)c2N)nc1C(=O)O
CN(C)c1ccc(C(=O)Nc2nnc(C3=COCCO3)o2)cc1
O=C(c1ccco1)N1CCN(Cc2nc3ccccc3c(=O)n2-c2ccccc2Oc2ccccc2)CC1
O=C(O)c1csc(-n2[nH]c(-c3c(F)cccc3F)cc2=O)n1
COc1ccc(-n2ccc(C(=O)NC(C)(C)C)n2)cc1
O=C(O)c1ccc(-c2ccc3ncnc(NCc4cccs4)c3c2)o1
COc1ccc(-n2c(C)c(C(C)=O)c3cc(OC)ccc32)cc1
CS(=O)(=O)c1nc(-c2ccc(Br)cc2)cs1
COc1ccc(-n2c(C)c(C(=O)c3ccccc3)c3cc(O)ccc32)cc1
Cc1ccc(NC(=O)c2cnc3cc(C)ccn3c2=O)c(C)c1
O=C(Cn1c2ncccc2c(=O)n1-c1ccccc1)Nc1ccc(Cl)cc1C(F)(F)F
CCOc1ccc(C(=O)NCc2nc(-c3ccc(Cl)cc3)no2)cc1OCC

Potency, active:
Cc1c2c(=O)n(-c3ccccc3)[nH]c2cc(=O)n1Cc1ccco1 22.5 µM
O=C1CC(c2c(F)cccc2F)c2sc(N3CCOCC3)nc2N1 (centres undefined) 11.3 µM
O=C(Cc1ccc(-c2csc(Nc3ccc(F)cc3)n2)s1)N1CCOCC1 7.12 µM
COC(=O)CNCc1c(O)ccc2ccccc12 6.34 µM
O=C(Nc1ccc(S(=O)(=O)N2CCOCC2)cc1)c1ccc(CN2Cc3ccccc3C2)cc1 0.316 µM
Cc1ccc(S(=O)(=O)Nc2ccc(O)c3ccccc23)c(C)c1 14.2 µM
CCOc1ccc(NCC(=O)Nc2ccc(Cl)cc2C)cc1 2.25 µM and 7.94 µM
O=C(N/N=C/c1ccc(Sc2cccc3cccnc23)o1)c1cccc(F)c1 7.12 µM
